Mtb bLac sens: beta-lactam sensitization of Mtb H37Rv; M. tuberculosis H37Rv growth with meropenem, percent inhibition; actives 0.27% (n = 330,000); inhibition, % at 25 µM; call rule not given here;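 also: growth measured after seven days incubation then overnight dye step; 0% = bacteria only wells and 100% = bacteria with antibiotic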
Rv3671c inh: inhibitors of M. tuberculosis serine protease Rv3671c; P9WHR9; inhibition, % at 5.96 µM; actives 0.048% (n = 320,000);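 also: extracellular domain of Rv3671c used as enzyme; 0% = enzyme with DMSO and 100% = no enzyme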
UGM FP inh: blocks M. tuberculosis UGM enzyme; P9WIQ1; purified UGM, fluorescence polarization probe displacement; inhibition, % at 10 µM; actives 0.06% (n = 320,000); AID 504406; in the data active = inhibition above about 10%, passing the limit was not always enough
Target sequence (P9WIQ1 whole entry, looked up): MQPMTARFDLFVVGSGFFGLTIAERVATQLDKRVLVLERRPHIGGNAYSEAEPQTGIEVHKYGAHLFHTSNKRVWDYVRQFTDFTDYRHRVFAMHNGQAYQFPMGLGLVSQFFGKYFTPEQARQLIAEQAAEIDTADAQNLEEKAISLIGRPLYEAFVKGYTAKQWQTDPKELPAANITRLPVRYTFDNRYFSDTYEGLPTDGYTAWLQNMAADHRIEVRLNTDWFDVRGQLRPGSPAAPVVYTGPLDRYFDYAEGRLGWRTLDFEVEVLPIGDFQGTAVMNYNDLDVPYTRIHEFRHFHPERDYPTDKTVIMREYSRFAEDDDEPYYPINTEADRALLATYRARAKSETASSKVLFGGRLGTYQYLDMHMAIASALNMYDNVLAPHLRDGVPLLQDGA
CCHFV vOTU inh: blocks the CCHF virus ovarian tumor domain protease. CCHFV vOTU protease, Pep-AMC fluorescence. inhibition, % at 11.5 µM. actives 0.55% (n = 370,000). AID 651958; in the data active = inhibition above about 30%; also: 0% = vehicle wells with enzyme and 100% = no enzyme wells
RecA splice inh: Mtb RecA intein splicing inhibition; inhibition, % (test concentration not listed); actives 0.75% (n = 290,000); AID 2221; P9WHJ3; cell-free RecA intein splicing, fluorescence; in the data active = inhibition above about 30%;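 also: 0% = vehicle wells and 100% = reference inhibitor control wells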
Rv3671c cf: confirmation of M. tuberculosis Rv3671c protease inhibitors | AID 2761 | shares compounds with Rv3671c inh | actives 40% (n = 140) | inhibition, % at 5.96 µM
The depositor's hits bear a star; / = no result shown; + = active, no number. The list is not random: actives were taken first. Their share in the collection is about 1.2%. Rule as the data show it, unless noted: active = inhibition above about 38%; inactive = the rest.

SMILES | Mtb bLac sens | Rv3671c inh | UGM FP inh | CCHFV vOTU inh | RecA splice inh | Rv3671c cf
COc1ccc(C(=O)N/N=C/c2cc3ccccc3[nH]c2=S)cc1 | 39.9 | 43.8* | 4.6 | 13.2 | 14.5 | 45.4*
O=C(NC1CCCCN(Cc2cccc(Cl)c2)C1=O)c1cccc([N+](=O)[O-])c1 (stereo unspecified) | / | / | / | -6.6 | / | /
COC(=O)c1ccccc1-c1c2ccc(=N)cc-2oc2cc(N)ccc12 | 39.5 | 166.4* | 138.0* | 3.0 | / | 163.9*
O=C1CCC2(CCC(c3ccccc3)CC2)N1CCCO (stereo unspecified) | / | / | / | -2.1 | / | /
CCC(=O)c1ccc(OC(=O)Cc2ccc(OC)cc2)cc1 | 4.4 | 50.9* | 0.7 | -3.6 | 12.2 | 55.2*
CCOC(=O)C1=C(NC(=S)NC(=O)c2ccccc2)c2ccccc2CC1C(C)C (stereo unspecified) | -3.4 | 54.6* | -6.3 | 11.4 | 4.5 | -12.1
Cc1noc(C(=O)Nc2ccc(F)c(Cl)c2)c1Cl | 0.3 | 61.3* | -3.1 | 1.6 | -1.4 | -4.7
CCOC(=O)c1ccc(NC(=O)c2cn(-c3ccccc3)nc2-c2ccncc2)cc1 | -1.5 | 192.7* | -4.2 | 3.2 | 0.4 | -40.2
CC(C)N1CCCCC(NC(=O)c2cccc(F)c2)C1=O (stereo unspecified) | / | / | / | -6.9 | / | /
CC(=O)[C@]1(O)Cc2c(O)c3c(c(O)c2[C@@H](O[C@H]2C[C@H](N)[C@H](O)[C@H](C)O2)C1)C(=O)c1ccccc1C3=O | 98.7 | 69.1* | 70.3* | / | -16.1 | 81.3*
O=C1C(CSCc2ccccc2)NC(=S)N1c1ccccc1 (stereo unspecified) | -0.5 | 98.1* | 0.1 | -10.5 | 6.4 | 59.5*
CC(C)C[C@H]1COc2cccc(N3CCCC3)c2S(=O)(=O)N1C | / | / | / | 4.5 | / | /
c1ccc(CCN2CN=C(Nc3nc4ccccc4s3)NC2)cc1 | 95.1 | 78.0* | -0.8 | -9.0 | 4.7 | 8.7
O=C(Oc1cncc(Cl)c1)c1ccco1 | -4.4 | 62.6* | -0.8 | -6.7 | -4.7 | 87.9*
CCOC(=O)[C@@]12CCCC3=C1N(CCC3)C(=O)[C@H]2CC(=O)NCc1cccs1 | / | / | / | -1.1 | / | /
O=[N+]([O-])/C(C(=C(Cl)Cl)N1CCN(Cc2ccccc2)CC1)=C1\NCCN1Cc1ccc(Cl)nc1 | -4.3 | 10.8 | 2.6 | 15.1 | 12.6 | /
CC1(C)Cc2c(C#N)c(NCCc3ccccc3)nc(-c3ccco3)c2CO1 | -12.8 | 80.5* | -0.1 | -0.3 | 2.8 | 14.9
CC(C)OC(=O)CSc1nnc(CNc2ccc(Cl)cc2)n1C | 4.1 | 4.6 | 1.0 | -15.9 | -1.7 | /
CCS(=O)(=O)CCSc1nc2ccccc2s1 | -4.8 | -5.7 | 0.3 | -12.4 | -1.9 | /
CC(C)(C)c1nnc(N/N=C/c2ccccc2)n(N)c1=O | 2.0 | -1.4 | 1.3 | -11.2 | -2.0 | /
Cc1cc(C)cc(-n2c(O)c(C=NC3CCS(=O)(=O)C3)c3ccccc3c2=O)c1 (stereo unspecified) | -2.9 | 58.4* | -1.7 | 18.1 | 1.5 | 47.8*
COc1ccc(Cc2c3cc(OC)c(OC)cc3cc[n+]2C)cc1OC | -3.1 | -15.9 | 7.2 | / | 1.7 | /
O=C(O)c1cc(O)c2c(c1)[C@@H]([C@H]1c3cc(C(=O)O)cc(O)c3C(=O)c3c(O[C@@H]4O[C@H](CO)[C@@H](O)[C@H](O)[C@H]4O)cccc31)c1cccc(O[C@@H]3O[C@H](CO)[C@@H](O)[C@H](O)[C@H]3O)c1C2=O | 12.7 | 71.3* | -0.6 | / | / | 20.6
Cc1cccc2c(N=O)c(O)[nH]c12 | -8.8 | 47.9* | 1.4 | -0.5 | 0.3 | 31.3
C=CCNC(=S)N/N=C/c1ccc(-c2ccc(Br)cc2)o1 | 88.6 | 10.8 | 0.0 | 16.9 | 1.5 | /
SMILES | Mtb bLac sens | Rv3671c inh | UGM FP inh | CCHFV vOTU inh | RecA splice inh | Rv3671c cf
COc1ccc(-n2c(COc3ccccc3)nnc2SCC(=O)Nc2ccccc2-c2ccccc2)cc1 | / | / | / | 6.9 | / | /
O=C(NCc1cccs1)c1cccc(Nc2nc3ccc(Br)cc3[nH]2)c1 | -9.3 | 43.3* | 0.3 | 11.9 | 8.5 | 37.4*
O=c1oc(-c2ccccc2Br)nc2ccccc12 | 60.9 | 39.6* | -2.7 | 9.2 | 29.1 | 65.9*
O=S(=O)(c1ccc(NC(=S)Nc2ccccc2)cc1)N1CCOCC1 | 1.1 | -0.1 | 2.1 | 0.2 | -2.5 | /
COc1cc(OC)nc(NC(=O)COC(=O)c2cccc(Cl)c2)n1 | -0.1 | + | -0.3 | -6.1 | -4.2 | -14.7
O=c1c2ccccc2[se]n1-c1ccccc1 | 48.5 | 39.9* | / | -0.9 | -0.9 | 40.6*
Cc1cc(OC(=O)c2ccco2)c2c3c(c(=O)oc2c1)CCCC3 | 99.9 | 59.5* | -1.6 | 3.0 | 0.8 | 73.3*

Source: PubChem (several laboratories)
